Measured values: PubChem BioAssay AID1159580 (chemical genetic matrix, 2015)
Out of some 5,500 compounds screened, about 2,000 (36%) were called active. Not shown: some 18% with an inconclusive outcome. Rule as the data show it: active = normalized growth mostly below about 0.91 (no sharp cut-off); inconclusive = no clear call, values can overlap the other calls; inactive = mostly above about 0.92. Some of the results follow.

Experiment: chemical genetic growth profiling, strain panel (AID 1159580);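 also: tested at 20 µM; growth read once vehicle control cultures reached saturation at 30 °C; 1 = growth at the plate median or of vehicle wells; lower values mean less growth of the strain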
Settings: growth OD

Measured: normalized growth

C=C1CCC2C(CC2(C)C)C(=C)CC/C1=N\O (centres undefined)
inactive: S. cerevisiae deletion strains, locus YJL187C, strain SWE1, hits give low values 1.01 | S. cerevisiae deletion strains, locus YJR043C, strain POL32, hits give low values 0.905 | S. cerevisiae deletion strains, locus YJR075W, strain HOC1, hits give low values 0.894 | S. cerevisiae deletion strains, locus YKL068W, hits give low values 0.996 | S. cerevisiae deletion strains, locus YKL085W, strain MDH1 (second series), hits give low values 0.972 | S. cerevisiae deletion strains, locus YKL085W, strain MDH1, hits give low values 0.972 | S. cerevisiae deletion strains, locus YKL160W, strain elf1, hits give low values 1 | S. cerevisiae deletion strains, locus YKL190W, strain CNB1, hits give low values 1.01 | S. cerevisiae deletion strains, locus YKR026C, strain gcn3, hits give low values 0.998 | S. cerevisiae deletion strains, locus YKR091W, strain srl3, hits give low values 0.995 | S. cerevisiae deletion strains, locus YLL001W, strain dnm1, hits give low values 1.01 | S. cerevisiae deletion strains, locus YLL026W, hits give low values 0.999 | S. cerevisiae deletion strains, locus YLL041C, strain sdh2, hits give low values 0.994 | S. cerevisiae deletion strains, locus YLR027C, strain aat2, hits give low values 1 | S. cerevisiae deletion strains, locus YLR058C, strain SHM2, hits give low values 1.01 | S. cerevisiae deletion strains, locus YLR102C, strain apc9, hits give low values 1.01 | S. cerevisiae deletion strains, locus YLR221C, strain rsa3, hits give low values 0.983 | S. cerevisiae deletion strains, locus YLR258W, strain gsy2, hits give low values 1.01 | S. cerevisiae deletion strains, locus YLR262C, strain YPT6 (second series), hits give low values 0.966 | S. cerevisiae deletion strains, locus YLR268W, strain sec22, hits give low values 0.936 | S. cerevisiae deletion strains, locus YLR320W, strain mms22, hits give low values 0.984 | S. cerevisiae deletion strains, locus YLR330W, strain CHS5, hits give low values 1.01 | S. cerevisiae deletion strains, locus YLR342W, strain FKS1, hits give low values 1.01 | S. cerevisiae deletion strains, locus YLR357W, strain rsc2, hits give low values 1.03 | S. cerevisiae deletion strains, locus YLR370C, strain arc18, hits give low values 0.996 | S. cerevisiae deletion strains, locus YLR371W, strain rom2, hits give low values 0.994 | S. cerevisiae deletion strains, locus YLR384C, strain iki3, hits give low values 0.992 | S. cerevisiae deletion strains, locus YLR418C, strain cdc73, hits give low values 0.847 | S. cerevisiae deletion strains, locus YML016C, strain PPZ1, hits give low values 0.999 | S. cerevisiae deletion strains, locus YML120C, strain ndi1, hits give low values 1.01 | S. cerevisiae deletion strains, locus YML124C, strain tub3, hits give low values 0.99 | S. cerevisiae deletion strains, locus YMR058W, strain fet3, hits give low values 1.01 | S. cerevisiae deletion strains, locus YMR078C, strain ctf18, hits give low values 0.978 | S. cerevisiae deletion strains, locus YMR125W, strain sto1, hits give low values 1.03 | S. cerevisiae deletion strains, locus YMR129W, hits give low values 1 | S. cerevisiae deletion strains, locus YMR205C, strain PFK2, hits give low values 0.992 | S. cerevisiae deletion strains, locus YMR223W, strain ubp8, hits give low values 0.906 | S. cerevisiae deletion strains, locus YMR231W, strain pep5, hits give low values 0.997 | S. cerevisiae deletion strains, locus YMR263W, strain SAP30, hits give low values 0.962 | S. cerevisiae deletion strains, locus YNL067W, strain RPL9B, hits give low values 0.942 | S. cerevisiae deletion strains, locus YNL071W, strain lat1, hits give low values 1 | S. cerevisiae deletion strains, locus YNL128W, strain TEP1, hits give low values 0.964 | S. cerevisiae deletion strains, locus YNL153C, strain GIM3, hits give low values 0.972 | S. cerevisiae deletion strains, locus YNL209W, strain ssb2, hits give low values 1 | S. cerevisiae deletion strains, locus YNL233W, strain BNI4, hits give low values 0.892 | S. cerevisiae deletion strains, locus YNL248C, strain rpa49, hits give low values 1 | S. cerevisiae deletion strains, locus YNL250W, strain rad50, hits give low values 0.991 | S. cerevisiae deletion strains, locus YNL271C, strain bni1, hits give low values 0.969 | S. cerevisiae deletion strains, locus YNL322C, strain KRE1 (second series), hits give low values 0.983 | S. cerevisiae deletion strains, locus YNL322C, strain KRE1, hits give low values 0.988 | S. cerevisiae deletion strains, locus YNR049C, strain mso1, hits give low values 0.997 | S. cerevisiae deletion strains, locus YNR052C, strain pop2, hits give low values 0.944 | S. cerevisiae deletion strains, locus YOL006C, strain TOP1, hits give low values 0.725 | S. cerevisiae deletion strains, locus YOL012C, strain htz1 1.35 | S. cerevisiae deletion strains, locus YOL147C, strain pex11, hits give low values 0.983 | S. cerevisiae deletion strains, locus YOR001W, strain rrp6, hits give low values 0.985 | S. cerevisiae deletion strains, locus YOR061W, strain CKA2, hits give low values 0.997 | S. cerevisiae deletion strains, locus YOR069W, strain VPS5, hits give low values 1.01 | S. cerevisiae deletion strains, locus YOR070C, strain gyp1, hits give low values 0.991 | S. cerevisiae deletion strains, locus YOR080W, strain dia2, hits give low values 1.01 | S. cerevisiae deletion strains, locus YOR083W, strain WHI5, hits give low values 0.989 | S. cerevisiae deletion strains, locus YOR106W, strain vam3, hits give low values 1 | S. cerevisiae deletion strains, locus YOR136W, strain idh2, hits give low values 0.972 | S. cerevisiae deletion strains, locus YOR144C, strain elg1, hits give low values 0.976 | S. cerevisiae deletion strains, locus YOR265W, strain rbl2, hits give low values 0.993 | S. cerevisiae deletion strains, locus YOR270C, strain vph1, hits give low values 0.987 | S. cerevisiae deletion strains, locus YOR290C, strain snf2, hits give low values 0.972 | S. cerevisiae deletion strains, locus YOR316C, strain cot1, hits give low values 1 | S. cerevisiae deletion strains, locus YPL051W, strain arl3, hits give low values 1.03 | S. cerevisiae deletion strains, locus YPL055C, strain LGE1, hits give low values 0.844 | S. cerevisiae deletion strains, locus YPL078C, strain atp4, hits give low values 1 | S. cerevisiae deletion strains, locus YPL106C, strain sse1, hits give low values 1.05 | S. cerevisiae deletion strains, locus YPL240C, strain hsp82, hits give low values 1 | S. cerevisiae deletion strains, locus YPR119W, strain clb2, hits give low values 0.983 | S. cerevisiae deletion strains, locus YPR141C, strain kar3, hits give low values 1.01 | S. cerevisiae deletion strains, locus YPR163C, strain tif3, hits give low values 0.996 | S. cerevisiae deletion strains, locus YPR167C, strain met16, hits give low values 0.993 | S. cerevisiae deletion strains, strain wtn01, hits give low values 0.915 | S. cerevisiae strains, strain wild type, hits give low values 0.982
active: S. cerevisiae deletion strains, locus YKL009W, strain mrt4, hits give low values 0.879 | S. cerevisiae deletion strains, locus YKR001C, strain vps1, hits give low values 0.703 | S. cerevisiae deletion strains, locus YLR039C, strain RIC1, hits give low values 0.441 | S. cerevisiae deletion strains, locus YLR262C, strain YPT6, hits give low values 0.393 | S. cerevisiae deletion strains, locus YLR342W, strain FKS1 (second series), hits give low values 0.694 | S. cerevisiae deletion strains, locus YML032C, strain rad52, hits give low values 0.89 | S. cerevisiae deletion strains, locus YMR307W, strain GAS1, hits give low values 0.423 | S. cerevisiae deletion strains, locus YNL298W, strain CLA4, hits give low values 0.878 | S. cerevisiae deletion strains, locus YNL307C, strain MCK1, hits give low values 0.683 | S. cerevisiae deletion strains, locus YOR184W, strain ser1, hits give low values 0.697
